This is an account of results in PubChem BioAssay AID602346 (Broad Institute, 2012).

Screen size: about 340,000 compounds; about 1,200 (0.35%) were called active. The entries come from a sample that favours actives as a whole. Values without a mark were called inactive. Cut-off read from the data, not from the text of the source: active = inhibition above about 50% (passing the limit was not always enough); inconclusive = no clear call, values can overlap the other calls; inactive = below about 31%.

This test can be described thus: blockers of Vif multimerization in cells – imaging, HEK293T, single point, primary screen (AID 602346). To be noted: Vif self-association by quenched fluorescence, 24 h, at 7.49 µM, hits give high values.
As for `N#CC(=C1CCCC1)c1nc(-c2ccc(Cl)cc2)cs1`, the inhibition was 3%. On to `COc1ccc(C(c2nnnn2C2CCCC2)N2CCN(C/C=C/c3ccccc3)CC2)cc1` (stereo not drawn), for which the inhibition is 16.8%. As for `Cc1nc2c(OCC(=O)C(C)(C)C)cccn2c1N(C)Cc1cccs1`, the inhibition was -0.585%. Regarding `COc1ccc(NC(=O)C2=C(C)NC(=O)NC2c2ccccc2[N+](=O)[O-])cc1` (stereo not drawn), the inhibition was -2.26%. To `CCc1cc(-c2nnn(CCC3COCCO3)c2CC)ccc1-c1cn(Cc2ccc3ccccc3c2)nn1` (stereo not drawn) belongs -19.8%. On to `CCCOc1ccccc1C1CC(=O)Nc2cc3c(cc21)OCO3` (stereo not drawn), for which the inhibition is -2.32%. Consider `CCOc1ccccc1NC(=O)Cn1nnc(C(=O)NCc2cccs2)c1N`, for which the inhibition is 62.1% (active).

`Cc1cc2cc3n(c2nn1)N=C(Cl)CC3`: the inhibition is 29.1%. For the compound `COc1ccccc1N1CCN(Cc2ccc(OC)c3ccccc23)CC1`, the inhibition was 112% (active). For `O=C(COC(=O)c1ccccc1)Nc1cccc(S(=O)(=O)N2CCOCC2)c1`, the inhibition is 6.23%.

In the case of `COc1cccc(-n2c(SCC(=O)c3c[nH]c4ccccc34)nc3ccccc3c2=O)c1`, the inhibition is -2.01%. Take `CCc1nc2c(OCCC3CCCCC3)cccn2c1N(C)C(=O)c1ccco1`: the inhibition was 3.23%. With `COc1ccc(/C(C)=N/NC(=O)c2ccc3nc[nH]c3c2)cc1`, the inhibition was 1.81%.

On to `Cc1ccc(C)c(N2CCN(S(=O)(=O)c3c(C)[nH]c(C)c3C(=O)N3CCCC3)CC2)c1`, for which the inhibition was 1.25%. For `Cc1ccc(Cc2cnc(N)s2)o1`, the inhibition was -1.08%. As to `COc1ccc(N/C=C(\C2OC(=O)c3ccccc32)[N+](=O)[O-])cc1` (stereo not drawn), the inhibition is 50.1% (active). Take `CC(=O)NC1CCN(CC(=O)Nc2nccs2)CC1`: the inhibition was 4.49%.

`CCc1nn(-c2cc(Oc3cccc4ccccc34)nc(-c3ccccc3)n2)c(N)c1C#N`: the inhibition was 53.3% (active). For the compound `CCc1nc2c(OCc3ccc(Cl)cc3Cl)cccn2c1N(C)C(=O)C(C)C`, the inhibition was -10.6%. Then `COc1ccc(-c2cc(NC(C)=O)c3ncc(-c4cc(OC)c(OC)c(OC)c4)n3c2)cn1`, with -2.19%. For `COC(=O)Nc1nc2ccc(Sc3ccccc3)cc2[nH]1`, the inhibition is 57% (active). For `CC[C@]1(O)C[C@@H]2CN(CCc3c([nH]c4ccccc34)[C@@](C(=O)OC)(c3cc4c(cc3OC)N(C)[C@H]3[C@@](O)(C(=O)OC)[C@H](OC(C)=O)[C@]5(CC)C=CCN6CC[C@]43[C@@H]65)C2)C1`, the inhibition was 79.8% (active). For `CCN(CC)S(=O)(=O)c1ccc2c3c(cccc13)C(=O)S2`, the inhibition was -0.161%. Turning to `COc1ccccc1C1C2=C(COC2=O)Nc2cc3c(cc21)OCO3` (stereo not drawn), the inhibition is 89.1% (active).

Consider `CC(=O)Nc1cc(-c2ccc(N3CCN(C)CC3)cc2)cn2c(-c3ccc(F)cc3)cnc12`, for which the inhibition is -22.4%. Then `CN(C)CCNC(=O)c1cccc(-c2cnc3c(NC=O)cc(-c4cccc(C(F)(F)F)c4)cn23)c1`, with 5.61%; and `C[C@@H]1CCCCO[C@H](CN(C)Cc2ccccc2)[C@@H](C)CN([C@H](C)CO)C(=O)c2cc(NS(=O)(=O)c3ccc(Cl)cc3)ccc2O1`, with 8.14%. Then `O=C(/C=C\c1cn(-c2ccccc2)nc1-c1cccs1)N1CCOCC1`, with 87.7% (active). Take `O=C(COC(=O)c1ccc(O)cc1)Nc1nccs1`: the inhibition is 2.05%. Then `C[C@H]1CN([C@@H](C)CO)C(=O)c2cc(C3=CCCCC3)cnc2O[C@@H]1CN(C)C(=O)Cc1ccccc1`, with -21%. For the compound `C#Cc1cc(N2CCN(C(=O)c3ccoc3)CC2)n2nc(-c3cccc(Cl)c3)cc2n1`, the inhibition is -5.39%. Regarding `O=C(Nc1cccc(-n2cnnn2)c1)c1cccnc1`, the inhibition is 1.28%. Consider `O=C(O)c1ccccc1-c1ccccc1C(=O)Nc1nccs1`, for which the inhibition is 13.1%. As to `COc1ccc(CN2CCN(Cc3ccc(OC)c(OC)c3OC)CC2)cc1`, the inhibition is -0.337%.

On to `COc1ccc(-c2nc3cc(C)ccn3c2NC2CCCCC2)cc1SC1CCCCC1`, for which the inhibition was -0.392%. On to `CC(C)Nc1nc(NCCOc2ccccc2Cl)c2sccc2n1`, for which the inhibition was -13.3%. In the case of `CC1(Cc2cccc(C#N)c2)C(=O)Nc2ccc(-c3cccc(C(F)(F)F)c3)cc21` (stereo not drawn), the inhibition was -26.8%.

On to `CC(=O)Nc1cc(-c2ccccc2N(C)C)cn2c(-c3ccc(F)c(Cl)c3)cnc12`, for which the inhibition is -4.22%. Turning to `Nc1ncnc2c1ncn2[C@@H]1O[C@H](C(=O)NCC(F)(F)F)[C@@H](O)[C@H]1O`, the inhibition was 96.8% (active).

As to `Nc1c(N(Cc2ccco2)C(=O)c2cccc(F)c2)c(=O)[nH]c(=O)n1Cc1ccccc1`, the inhibition is 6.01%. For `CC1(Oc2ccccc2-c2ccno2)CCN(Cc2ccc(-c3ccccc3)o2)C1` (stereo not drawn), the inhibition was 4.47%.

As for `CC(=NNC(=O)c1ccc2nc[nH]c2c1)c1ccc(Br)cc1`, the inhibition is 63.5% (active). Take `COc1cc(Cn2c3ccc(NC(=O)CC(C)c4ccccc4)cc3c(=O)n2C)ccc1F` (stereo not drawn): the inhibition is -4.26%. For the compound `COc1ccc(-c2cc(-c3ccc(N)cc3)nc(N)c2C#N)cc1OC`, the inhibition was -0.12%.

`CCCCCCNC(=O)O[C@H]1CN(C(=O)OC(C)C)N(C(=O)OC(C)C)[C@@H]2CN(S(=O)(=O)c3ccc(C)cc3)C[C@]12O`: the inhibition is -2.14%.

`CC(C)Oc1cc(F)ccc1-c1cc(C(=O)Nc2cccc(Cl)c2)[nH]n1`: the inhibition is -9.5%. As for `CCOC(=O)c1ccc(Nc2cc3ccccc3c(=O)[nH]2)cc1`, the inhibition is 9.05%.

Consider `COc1ccc(NC(=O)C2Cc3c(-c4ccc5c(c4)OCO5)ccnc3O2)cn1` (stereo not drawn), for which the inhibition was -5.58%. For the compound `Cc1cccc(CNC(=O)c2sc(=O)n(Cc3ccccc3C)c2C)c1`, the inhibition was -3.32%. Then `CC(=O)Nc1cccc(-c2ccnc3c2CC(C)(C(=O)NCc2ccccc2)O3)c1` (stereo not drawn), with -11.2%; and `O=C1CCCN2N=C(SCC(=O)Nc3ccc(Br)cc3)SC2=N1`, with 59.2% (active); and `Cc1nc2c(OCc3ccc(Cl)cc3Cl)cccn2c1N(C)CC1CC1`, with -14%.

With `COc1ccc(-c2nc3cnccn3c2NC(C)(C)CC(C)(C)C)cc1O`, the inhibition was -5.81%.

Broadly, the inhibition is the drop in the measured response relative to a control, in per cent.
